Compounds with a hit are over-represented: about 2.8% of the library has one in this group of screens.
Peg3 prom inh: reduces Peg3 promoter-driven luciferase expression in HeLa | HeLa PEG-Prom luciferase reporter, luminescence, overnight | 360,000 compounds, 1.7% hits | inhibition, % at 20 µM;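 active = inhibition of at least 50% at 20 µM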
HIF-2a block: HIF-2a inhibition. inhibition, % at 18.8 µM. 360,000 compounds, 0.72% hits. 786-0 RCC cells HIF-2a reporter, luciferase luminescence, overnight;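 active = inhibition of the luminescence signal of 40% or more relative to plate controls, in a single-dose primary screen at 18.75 µM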
KKLEB cytotox: CF airway cell cytotoxicity counter-screen; activity change (cytotoxicity), % at 5 µM; 360,000 compounds, 0.36% hits; AID 602141; KKLEB CF airway cells viability, ATPlite luminescence, overnight; active compounds read low; cells stimulated with P. aeruginosa culture filtrate;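 active = corrected activity change at or below -50% at 5 µM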
TRPM1 prom inh: inhibitors of MITF-driven TRPM1 promoter in melanoma cells | inhibition, % at 12.5 µM | SK-MEL-5 TRPM1 promoter luciferase, 24 h | AID 488899 | 330,000 compounds, 0.83% hits;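 active = mean inhibition across replicates of 60% or more, whatever share of single replicates reaches that level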
B2AR ag: activates human beta-2 adrenergic receptor causing internalization; P07550; Am2.2-beta2AR cells, FAP receptor internalization, flow cytometry; response, % (concentration not given with the values); 340,000 compounds, 0.43% hits; AID 504454;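 active = response above a set limit, near 3 SD of response in nonfluorescent compounds, cut at about 42% in these data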
Target sequence (P07550 whole entry, looked up): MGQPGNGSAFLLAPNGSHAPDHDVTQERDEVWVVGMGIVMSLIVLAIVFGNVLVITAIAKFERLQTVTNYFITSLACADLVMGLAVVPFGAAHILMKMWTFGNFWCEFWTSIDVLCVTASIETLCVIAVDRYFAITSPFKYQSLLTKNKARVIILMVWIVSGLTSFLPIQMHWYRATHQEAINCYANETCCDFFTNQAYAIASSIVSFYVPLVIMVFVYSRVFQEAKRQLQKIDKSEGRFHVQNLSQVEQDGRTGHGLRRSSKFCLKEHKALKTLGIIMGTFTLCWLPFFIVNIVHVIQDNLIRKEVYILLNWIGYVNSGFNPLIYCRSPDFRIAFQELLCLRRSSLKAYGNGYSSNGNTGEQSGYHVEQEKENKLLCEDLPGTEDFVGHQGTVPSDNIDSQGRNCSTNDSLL
CF NFkB inh: cystic fibrosis NF-kB activation inhibition; KKLEB NF-kB-GFP reporter, PAF-induced, GFP fluorescence overnight; inhibition, % at 5 µM; 360,000 compounds, 0.86% hits; AID 588850;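 active = at least 50% inhibition at 5 µM, scaled per plate between neutral and stimulator controls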;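 also: PAF is a Pseudomonas aeruginosa culture filtrate used as stimulus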
Each line names hits and unclear results; the compound was inactive in the other large screens.

COC(=O)C1CCC(=O)N1C(c1ccc(OC)cc1)c1cc(OC)c(OC)c(OC)c1 (stereo unspecified)	CF NFkB inh 52.3
O=C(Nc1ccc(Cl)cn1)c1cc2ccccc2o1	none
COc1cc(F)ccc1-c1csc(C(O)(c2ccccc2)C(F)(F)F)n1 (stereo unspecified)	none (no result: TRPM1 prom inh, B2AR ag)
Cc1c(CCOC(=O)CC23CC4CC(CC(C)(C4)C2)C3)sc[n+]1CC(=O)c1ccccc1	Peg3 prom inh 84.5, TRPM1 prom inh 84.4
COc1ccc2nc(C)cc(Nc3ccc(N4CCN(C)CC4)cc3)c2c1	Peg3 prom inh 111, TRPM1 prom inh 97
Cc1ccc(-n2ncc(-c3n[nH]c(=S)o3)c2N)cc1C	none (no result: TRPM1 prom inh, B2AR ag)
CN1CCN(C(=O)CCN2C(=O)/C(=C/c3cccc(Br)c3)SC2=S)CC1	Peg3 prom inh 77
O=S1(=O)CC(N2CCN(CCO)CC2)CN1Cc1cn(Cc2ccc(C(F)(F)F)cc2)nn1 (stereo unspecified)	none (no result: Peg3 prom inh, KKLEB cytotox, TRPM1 prom inh, B2AR ag, CF NFkB inh)
Cc1cc(C(=O)c2ccc(C(C)(C)C)cc2)c(NC(=O)CCl)s1	Peg3 prom inh 103.2, B2AR ag 96.0
COc1ccc2[nH]c(-c3cccc(F)c3)cc(=O)c2c1	CF NFkB inh 56
NC(CCc1ccccc1)c1csc(NC(=O)Nc2ccccc2Oc2ccccc2)n1 (stereo unspecified)	Peg3 prom inh 118 (no result: TRPM1 prom inh, B2AR ag)
CN(C)CCNc1nc(Oc2ccccc2)c2sccc2n1	none (no result: TRPM1 prom inh, B2AR ag)
Cc1ccc(NS(=O)(=O)c2ccc(Cl)c(C(=O)Nc3ccccc3-c3nc4ccccc4[nH]3)c2)cc1C	CF NFkB inh 56
CN(Cc1ccccc1)C(c1ccnc2ccccc12)c1nnnn1-c1ccc2c(c1)OCCO2 (stereo unspecified)	none (no result: Peg3 prom inh, KKLEB cytotox, TRPM1 prom inh, B2AR ag, CF NFkB inh)
COC(=O)C[C@H]1C[C@@H]2c3cc(NC(=O)CN(C)C)ccc3O[C@@H]2[C@H](CO)O1	none (no result: TRPM1 prom inh, B2AR ag)
CCc1nc2ccc(C(=O)N(C)CCCN(C)C)cn2c1N(C)CCCc1ccccc1	none (no result: TRPM1 prom inh, B2AR ag)
O=C(/C=C/c1ccncc1)c1ccc(NC(=O)c2ccccc2F)cc1	Peg3 prom inh 103.4, B2AR ag 51.0, CF NFkB inh 71.9
CCn1c(O)c(/C=N/N=C/c2ccccc2)c2ccc(C3=NNC(=O)CC3)cc21	Peg3 prom inh 50.4
COc1ccc(C(=O)/C(C#N)=N/Nc2ccc([N+](=O)[O-])cc2)cc1	TRPM1 prom inh 72, B2AR ag 46, CF NFkB inh 56
COc1ccc(CNC(=O)Nc2nc(C(N)Cc3ccc(C(F)(F)F)cc3)cs2)cc1 (stereo unspecified)	Peg3 prom inh 95 (no result: TRPM1 prom inh, B2AR ag)
N#C/C(=C/c1ccc(N2CCCCCC2)o1)c1ccc(F)cc1	HIF-2a block 71
CCc1nc(N2CCN(C(=O)c3ccccc3)CC2)c2c3c(sc2n1)CCCC3	none
O=c1[nH]c(C2CCN(S(=O)(=O)c3ccc4c(c3)OCCO4)CC2)nc2c1nnn2Cc1cccc(F)c1	none (no result: TRPM1 prom inh)
COc1cc(Cl)c([C@@H]2C[C@H]3CN(c4ccccc4)C(=O)[C@]34CCCN24)cc1OC	none
COC(=O)CCSc1cc(NCCOC(C)=O)c([N+](=O)[O-])c2nonc12	B2AR ag 62
Cc1ccc(NC(=O)c2ncn(CCCN[C@H](C)c3cccc4ccccc34)n2)cc1C	Peg3 prom inh 84.6
NC(Cc1ccc(Cl)cc1)c1csc(NC(=O)NCCc2ccccc2)n1 (stereo unspecified)	Peg3 prom inh 96 (no result: TRPM1 prom inh, B2AR ag)
C=CCNc1nc(Nc2ccc([N+](=O)[O-])cc2)nc(N2CCCC2)n1	Peg3 prom inh 56.0
COC(=O)c1cc(S(=O)(=O)N2CCOCC2)c(Cl)cc1N1CCOCC1	none
N#Cc1cc(Oc2ccc3ccccc3c2)c(-n2nnc3ccccc32)cc1C#N	B2AR ag 48
COc1ccccc1-c1nc(C(=O)NCC2CCCO2)cc2c1[nH]c1ccccc12 (stereo unspecified)	none (no result: TRPM1 prom inh)
Cc1cccc(C)c1NC(=O)C1c2ccccc2OCC(=O)N1CCc1c[nH]c2ccccc12 (stereo unspecified)	none (no result: Peg3 prom inh, KKLEB cytotox, TRPM1 prom inh, B2AR ag, CF NFkB inh)
Cc1ccc(C(=O)OCC(=O)N2CCC(C)CC2)cc1S(=O)(=O)N1CCOCC1	none (no result: TRPM1 prom inh, B2AR ag)
Nc1nnc2cc(Cl)ccc2n1	none
COc1ccc(C(NC(=O)C2CCN(CCCOc3ccccc3)CC2)c2ccccn2)cc1 (stereo unspecified)	none (no result: TRPM1 prom inh, B2AR ag)
C[C@H](CO)N1C[C@H](C)[C@@H](CN(C)C(=O)NC2CCCCC2)Oc2ncc(Br)cc2C1=O	none (no result: TRPM1 prom inh, B2AR ag)
COc1cccc(CNC(=O)C2=Cc3cccc(OC)c3OC2)c1	Peg3 prom inh 58.3
CC(CCc1ccc(O)cc1)NCc1ccc(Br)cc1 (stereo unspecified)	none
C/C(=N\NC(=O)C(C)Oc1ccc([N+](=O)[O-])cc1)c1ccccn1 (stereo unspecified)	TRPM1 prom inh 83.1
CCN(CC)S(=O)(=O)c1ccc(N/N=C/c2cc(OC)c(OC)cc2OC)nc1	none
O=C1ON=C(c2ccccc2)/C1=C/c1ccco1	B2AR ag 57.6
Cc1cc(N/N=C/c2ccc(O)cc2)c2cccc(C)c2n1	Peg3 prom inh 110
CC(=O)N(C)c1ccc(OCC(O)Cn2c3ccc(Cl)cc3c3cc(Cl)ccc32)cc1 (stereo unspecified)	Peg3 prom inh 61
O=C(c1cc2cc(Cl)cc(Cl)c2oc1=O)N1CCOCC1	Peg3 prom inh 55
CCOc1ccccc1C1C2=C(COC2=O)Nc2cc3c(cc21)OCO3 (stereo unspecified)	CF NFkB inh 53.6
COc1cc(C(CCN2CCCCC2)c2c(OC)cc(OC)c3c(-c4ccccc4)cc(=O)oc23)cc(OC)c1OC (stereo unspecified)	Peg3 prom inh 78, TRPM1 prom inh 85
CC1=NOC(=O)/C1=C\c1ccc(-c2ccc(Cl)cc2Cl)o1	Peg3 prom inh 108, HIF-2a block 56, TRPM1 prom inh 73, B2AR ag 99
CCOc1ccc(CCN2C(=S)N([C@@H](CC(C)C)CN3CCCC3CN3C(=S)NC[C@@H]3Cc3ccccc3)C[C@@H]2CC(C)C)cc1 (stereo partly specified)	none (no result: Peg3 prom inh, KKLEB cytotox, TRPM1 prom inh, B2AR ag, CF NFkB inh)
FC(F)(F)c1cc(-c2ccco2)nc(-n2cnc3ccccc32)n1	none
CCOC(=O)C1CCN(c2ccccc2CN2CCN(c3ccccc3OCC)CC2)CC1	Peg3 prom inh 92.3
COC1C(=O)CCC2(CO2)C1(O)C1(C)OC1CC=C(C)C (stereo unspecified)	none (no result: TRPM1 prom inh, B2AR ag)
NCCc1nnc(SCc2c(Cl)cccc2Cl)o1	none
CC(Nc1nc(-c2cccnc2)nc2ccccc12)c1ccccc1 (stereo unspecified)	none (no result: TRPM1 prom inh, B2AR ag)
O=c1[nH]cc(N=Cc2cc(Cl)cc(Cl)c2O)c(=O)[nH]1	none
O=C(/C=C/c1ccc2c(c1)OCO2)NCCSCc1ccc(Cl)cc1	none
CC(=O)c1ccc(N2CCN(S(=O)(=O)c3ccc4c(c3)C(Cl)(Cl)C(=O)N4)CC2)cc1	none (no result: TRPM1 prom inh, B2AR ag)
O=C(c1ccc2c(c1)[nH]c(=S)n1c3ccccc3nc21)N1CCN(c2ncccn2)CC1	B2AR ag 62
O=C(/C=C/c1ccccc1[N+](=O)[O-])OCC(=O)c1ccccc1	none
Cc1cc(OCC(=O)OC(C)C(=O)NC2CC2)c(C(C)C)cc1Cl (stereo unspecified)	none (no result: TRPM1 prom inh, B2AR ag)
CN(C(=O)CSc1nncc2ccccc12)c1ccccc1	none (no result: TRPM1 prom inh, B2AR ag)
Cc1cccc(C(C#N)c2nc3ccccc3nc2C(F)(F)F)c1 (stereo unspecified)	none
CC(=O)C1=C(O)CC(c2ccccc2)CC1=NCCc1c(C)[nH]c2ccc(C)cc12 (stereo unspecified)	none (no result: TRPM1 prom inh)
CCC(=O)Nc1ccc2c(c1)OC[C@@H](C)N(Cc1cccc(F)c1)C[C@@H](C)[C@@H](OC)CN(C)C2=O	none (no result: Peg3 prom inh, KKLEB cytotox, TRPM1 prom inh, B2AR ag, CF NFkB inh)
CC(C)CN(C(=O)c1ccc(N2CCCC2=O)cc1)c1c(N)n(Cc2ccccc2)c(=O)[nH]c1=O	none
O=C(Cc1ccccc1)Nc1cccc(N2C(=O)C=CC2=O)c1	Peg3 prom inh 96, CF NFkB inh 52
COC(=O)C1=C(C)NC(=S)NC1c1ccc(-c2cccc(Cl)c2)o1 (stereo unspecified)	B2AR ag 50.6

Assay outcomes: PubChem BioAssay, several laboratories
